Source: ChEMBL document CHEMBL3988442, “University of Dundee, Small-Polar-MMV Screening Library” (2021)
For part of these data: Entries with a potency or affinity are not part of this list.

Tests used:
Design in all cases: scale not given: direction of the effect not stated beside the values
[1] = target: Protein translocase subunit SecA (Escherichia coli (strain K12)) (UniProt P10408); assay: Assay to Identify E. coli SecA ATPase Inhibitors; type: functional; conditions: 30 µM
[2] = target: T1, Ubiquitin-activating enzyme e1, putative (Leishmania donovani (strain BPK282A1)) (UniProt E9BSI1); assay: Leishmania donovani Ubiquitin Activating Enzyme (LdE1); type: functional; conditions: 30 µM
T1 sequence (whole entry): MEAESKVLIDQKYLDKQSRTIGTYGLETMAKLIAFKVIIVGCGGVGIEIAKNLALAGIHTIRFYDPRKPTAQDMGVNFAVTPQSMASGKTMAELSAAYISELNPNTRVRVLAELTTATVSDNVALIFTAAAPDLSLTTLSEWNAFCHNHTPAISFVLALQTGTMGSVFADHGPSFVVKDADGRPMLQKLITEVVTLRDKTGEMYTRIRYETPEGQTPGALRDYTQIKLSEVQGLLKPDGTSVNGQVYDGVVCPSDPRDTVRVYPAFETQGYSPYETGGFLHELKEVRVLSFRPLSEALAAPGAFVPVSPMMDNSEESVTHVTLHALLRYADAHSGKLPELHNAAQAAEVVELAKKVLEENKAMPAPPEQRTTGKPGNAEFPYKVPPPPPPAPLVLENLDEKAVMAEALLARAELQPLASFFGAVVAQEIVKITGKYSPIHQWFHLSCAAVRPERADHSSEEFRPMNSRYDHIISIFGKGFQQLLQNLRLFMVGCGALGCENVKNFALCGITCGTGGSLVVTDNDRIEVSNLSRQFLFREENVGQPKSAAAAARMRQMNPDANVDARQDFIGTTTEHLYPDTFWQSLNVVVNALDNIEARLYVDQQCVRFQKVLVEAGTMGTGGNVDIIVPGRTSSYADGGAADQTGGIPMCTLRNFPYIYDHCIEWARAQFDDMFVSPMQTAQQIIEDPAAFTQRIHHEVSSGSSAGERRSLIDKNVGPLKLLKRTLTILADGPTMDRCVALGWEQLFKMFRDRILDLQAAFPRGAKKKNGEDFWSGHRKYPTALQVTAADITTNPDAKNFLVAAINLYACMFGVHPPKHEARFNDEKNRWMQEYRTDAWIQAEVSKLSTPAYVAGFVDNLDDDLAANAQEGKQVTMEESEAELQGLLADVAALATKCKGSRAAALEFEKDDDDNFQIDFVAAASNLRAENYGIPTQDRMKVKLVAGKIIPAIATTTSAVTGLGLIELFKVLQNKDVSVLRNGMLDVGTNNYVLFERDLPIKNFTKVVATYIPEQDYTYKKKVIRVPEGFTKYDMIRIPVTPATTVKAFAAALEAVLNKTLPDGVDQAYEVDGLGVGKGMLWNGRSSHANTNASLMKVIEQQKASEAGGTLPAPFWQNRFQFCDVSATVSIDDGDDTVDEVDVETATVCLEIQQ

[3] = target: AMP-activated protein kinase, AMPK (Homo sapiens) (UniProt P54646+O43741+P54619+Q9UGJ0+Q9Y478+Q13131+Q9UGI9); assay: AMP-dependent Kinase enzyme assay. An in vitro enzyme assay that detects ADP turnover that is directly proportional to AMPK activity. This uses naive AMPK that is activated during the assay with MK-8722; type: functional; conditions: 30 µM
[4] = target: Sialic acid-binding Ig-like lectin 9 (Homo sapiens) (UniProt Q9Y336); assay: Hs-Siglec9 ALPHAscreen SOP 20170721; conditions: 10 µM
Trypanosoma cruzi = assay: Trypanosoma cruzi phosphomannomutase and mannose-1-phosphate guanylyltransferase assay; type: functional; conditions: 10 µM
[5] = target: T2, Arginase-2, mitochondrial (Homo sapiens) (UniProt P78540); assay: in vitro enzyme assay to detect the production of urea directly proportional to the activity of Arginase II; type: functional; conditions: 33.3 µM; note: in the data most compounds retested in dose-response had high values
T2 sequence (whole entry): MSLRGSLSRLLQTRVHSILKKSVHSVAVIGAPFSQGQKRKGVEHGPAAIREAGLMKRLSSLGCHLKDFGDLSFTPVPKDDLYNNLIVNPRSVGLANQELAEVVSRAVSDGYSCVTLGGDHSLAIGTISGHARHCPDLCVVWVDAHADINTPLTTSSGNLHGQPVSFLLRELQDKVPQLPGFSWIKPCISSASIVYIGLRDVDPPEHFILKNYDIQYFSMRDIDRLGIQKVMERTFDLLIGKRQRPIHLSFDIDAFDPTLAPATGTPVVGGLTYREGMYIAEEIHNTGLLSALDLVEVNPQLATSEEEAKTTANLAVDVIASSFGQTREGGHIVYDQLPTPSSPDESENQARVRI

[6] = target: T3, Proteasome subunit beta (Trypanosoma cruzi) (UniProt O96673); assay: Trypanosoma cruzi proteasome chymotrypsin-like activity (TcProtChymo) assay.; note: in the data most compounds retested in dose-response had high values; type: functional; conditions: 9.37 µM
T3 sequence (whole entry): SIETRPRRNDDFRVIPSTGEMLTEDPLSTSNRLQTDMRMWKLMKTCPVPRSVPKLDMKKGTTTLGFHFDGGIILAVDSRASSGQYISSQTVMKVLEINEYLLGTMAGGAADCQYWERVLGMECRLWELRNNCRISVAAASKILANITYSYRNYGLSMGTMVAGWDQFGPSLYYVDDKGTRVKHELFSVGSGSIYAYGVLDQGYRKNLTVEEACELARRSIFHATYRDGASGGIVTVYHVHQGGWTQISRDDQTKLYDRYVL

Homo sapiens = species: Homo sapiens; assay: To identify inhibition of the IFN signalling (Jak-Stat) pathway via expression of an eGFP reporter gene under the control of an IFN-stimulated response element (ISRE) containing MxA promoter.; type: functional; conditions: 30 µM
[7] = target: T4, Tyrosyl-tRNA synthetase, putative (Trypanosoma cruzi (strain CL Brener)) (UniProt Q4DSP6); assay: Trypanosoma cruzi tyrosyl tRNA synthetase (TcYRS) _High Tyrosine SOP; type: functional; conditions: 30 µM; note: in the data most compounds retested in dose-response had high values
T4 sequence (whole entry): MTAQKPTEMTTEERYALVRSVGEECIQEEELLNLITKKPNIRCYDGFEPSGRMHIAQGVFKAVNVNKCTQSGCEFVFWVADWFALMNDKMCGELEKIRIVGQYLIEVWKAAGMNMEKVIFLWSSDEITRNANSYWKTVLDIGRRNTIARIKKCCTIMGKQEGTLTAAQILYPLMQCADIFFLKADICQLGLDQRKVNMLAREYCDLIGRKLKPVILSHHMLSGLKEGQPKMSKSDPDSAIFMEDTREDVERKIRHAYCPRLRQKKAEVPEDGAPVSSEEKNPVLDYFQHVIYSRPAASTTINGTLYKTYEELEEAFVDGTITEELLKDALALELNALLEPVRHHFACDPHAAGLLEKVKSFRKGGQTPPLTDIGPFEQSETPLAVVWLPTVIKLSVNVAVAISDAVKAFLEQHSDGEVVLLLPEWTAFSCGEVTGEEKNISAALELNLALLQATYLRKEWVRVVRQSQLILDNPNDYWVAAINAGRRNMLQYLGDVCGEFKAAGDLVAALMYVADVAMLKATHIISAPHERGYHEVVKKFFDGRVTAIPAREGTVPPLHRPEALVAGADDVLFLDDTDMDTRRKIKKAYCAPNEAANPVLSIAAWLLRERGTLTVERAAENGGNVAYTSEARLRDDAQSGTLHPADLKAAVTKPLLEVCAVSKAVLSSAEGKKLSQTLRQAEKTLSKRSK

[8] = target: T4, Tyrosyl-tRNA synthetase, putative (Trypanosoma cruzi (strain CL Brener)); assay: Trypanosoma cruzi tyrosyl tRNA synthetase (TcYRS) SOP; type: functional; conditions: 30 µM
[9] = target: Chromo domain-containing protein 1 (Saccharomyces cerevisiae (strain ATCC 204508 / S288c) (Baker's yeast)) (UniProt P32657); assay: ScCHD-1 Enzyme Inhibition Assay; type: functional; conditions: 30 µM; note: in the data most compounds retested in dose-response had high values
Chain of Chromo domain-containing protein 1 (Saccharomyces cerevisiae (strain ATCC 204508 / S288c) (Baker's yeast)) (P32657 whole entry, the tested form may be a part): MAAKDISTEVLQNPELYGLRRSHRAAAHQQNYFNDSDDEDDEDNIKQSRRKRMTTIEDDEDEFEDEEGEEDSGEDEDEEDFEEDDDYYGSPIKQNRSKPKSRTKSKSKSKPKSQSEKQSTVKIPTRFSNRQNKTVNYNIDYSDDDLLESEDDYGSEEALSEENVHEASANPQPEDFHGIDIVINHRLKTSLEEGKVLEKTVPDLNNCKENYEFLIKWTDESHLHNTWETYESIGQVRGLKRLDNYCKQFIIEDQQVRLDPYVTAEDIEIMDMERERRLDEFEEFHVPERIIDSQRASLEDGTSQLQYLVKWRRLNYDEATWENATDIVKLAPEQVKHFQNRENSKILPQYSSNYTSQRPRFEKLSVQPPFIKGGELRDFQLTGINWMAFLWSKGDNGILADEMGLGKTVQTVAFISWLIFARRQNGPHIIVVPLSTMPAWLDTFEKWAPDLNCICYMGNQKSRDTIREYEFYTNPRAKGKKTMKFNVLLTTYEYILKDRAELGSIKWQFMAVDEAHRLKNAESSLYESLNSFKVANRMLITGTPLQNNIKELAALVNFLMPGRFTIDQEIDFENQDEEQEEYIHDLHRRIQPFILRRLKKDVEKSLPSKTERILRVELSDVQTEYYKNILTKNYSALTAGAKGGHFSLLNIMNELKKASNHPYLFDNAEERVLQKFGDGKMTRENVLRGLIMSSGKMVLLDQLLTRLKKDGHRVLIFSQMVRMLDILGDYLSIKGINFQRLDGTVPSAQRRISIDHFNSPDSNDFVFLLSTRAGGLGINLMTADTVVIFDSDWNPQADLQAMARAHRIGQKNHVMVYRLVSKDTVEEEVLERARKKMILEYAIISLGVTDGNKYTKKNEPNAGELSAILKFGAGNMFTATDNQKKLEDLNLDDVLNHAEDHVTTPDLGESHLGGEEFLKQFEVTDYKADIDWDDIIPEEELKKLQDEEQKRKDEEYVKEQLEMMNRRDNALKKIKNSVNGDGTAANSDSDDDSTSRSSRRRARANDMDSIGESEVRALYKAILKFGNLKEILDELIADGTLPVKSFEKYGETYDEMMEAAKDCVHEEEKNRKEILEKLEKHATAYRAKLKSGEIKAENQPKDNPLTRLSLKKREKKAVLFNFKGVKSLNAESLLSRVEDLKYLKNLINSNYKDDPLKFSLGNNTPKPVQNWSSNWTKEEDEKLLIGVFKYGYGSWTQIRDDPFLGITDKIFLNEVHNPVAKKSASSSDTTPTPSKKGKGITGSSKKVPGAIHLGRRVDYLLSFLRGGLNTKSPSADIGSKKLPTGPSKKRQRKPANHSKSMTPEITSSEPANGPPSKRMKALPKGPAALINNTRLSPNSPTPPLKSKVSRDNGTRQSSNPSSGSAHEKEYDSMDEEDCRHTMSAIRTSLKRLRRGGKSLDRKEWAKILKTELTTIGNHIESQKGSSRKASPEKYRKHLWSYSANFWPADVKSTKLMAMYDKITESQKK

Chain of Protein translocase subunit SecA (Escherichia coli (strain K12)) (P10408 whole entry): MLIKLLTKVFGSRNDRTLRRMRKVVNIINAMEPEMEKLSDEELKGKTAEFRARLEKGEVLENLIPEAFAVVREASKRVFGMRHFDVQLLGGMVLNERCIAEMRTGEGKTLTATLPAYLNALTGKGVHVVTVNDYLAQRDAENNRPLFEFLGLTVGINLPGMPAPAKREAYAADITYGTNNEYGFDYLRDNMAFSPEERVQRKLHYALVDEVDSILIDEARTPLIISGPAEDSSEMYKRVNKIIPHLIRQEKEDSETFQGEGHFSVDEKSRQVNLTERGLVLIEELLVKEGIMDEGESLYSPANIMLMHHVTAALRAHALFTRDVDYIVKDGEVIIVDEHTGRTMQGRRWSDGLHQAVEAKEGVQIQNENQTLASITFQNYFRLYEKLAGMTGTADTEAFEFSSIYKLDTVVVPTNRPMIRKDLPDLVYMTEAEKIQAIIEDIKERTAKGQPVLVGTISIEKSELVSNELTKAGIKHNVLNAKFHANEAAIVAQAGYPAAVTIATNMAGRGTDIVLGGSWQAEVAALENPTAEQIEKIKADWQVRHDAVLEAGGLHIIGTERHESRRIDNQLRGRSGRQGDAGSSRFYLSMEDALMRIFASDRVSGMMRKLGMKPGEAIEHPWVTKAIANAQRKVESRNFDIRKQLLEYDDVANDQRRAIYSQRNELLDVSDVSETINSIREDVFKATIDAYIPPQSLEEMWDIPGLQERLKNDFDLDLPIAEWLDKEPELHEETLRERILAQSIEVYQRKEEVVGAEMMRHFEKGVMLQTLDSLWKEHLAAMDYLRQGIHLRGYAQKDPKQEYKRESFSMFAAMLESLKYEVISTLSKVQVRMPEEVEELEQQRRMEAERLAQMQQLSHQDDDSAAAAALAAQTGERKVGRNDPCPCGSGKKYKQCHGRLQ
Chain of Sialic acid-binding Ig-like lectin 9 (Homo sapiens) (Q9Y336 whole entry): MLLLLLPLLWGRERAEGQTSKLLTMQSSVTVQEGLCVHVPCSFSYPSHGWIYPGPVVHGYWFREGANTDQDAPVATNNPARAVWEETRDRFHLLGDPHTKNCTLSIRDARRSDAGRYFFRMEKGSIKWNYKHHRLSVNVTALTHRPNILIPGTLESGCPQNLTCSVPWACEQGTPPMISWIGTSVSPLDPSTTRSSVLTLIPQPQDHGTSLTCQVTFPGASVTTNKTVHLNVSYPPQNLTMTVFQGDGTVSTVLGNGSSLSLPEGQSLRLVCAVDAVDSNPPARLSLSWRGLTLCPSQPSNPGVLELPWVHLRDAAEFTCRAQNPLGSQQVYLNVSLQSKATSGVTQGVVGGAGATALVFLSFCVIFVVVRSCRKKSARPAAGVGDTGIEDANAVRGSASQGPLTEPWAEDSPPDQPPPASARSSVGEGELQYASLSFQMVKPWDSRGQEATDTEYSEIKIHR

SMILES	Percent Effect [1] [%]	Percent Effect [2] [%]	Percent Effect [3] [%]	Percent Effect [4] [%]	Percent Effect (Trypanosoma cruzi) [%]	Percent Effect [5] [%]	Percent Effect [6] [%]	Percent Effect (Homo sapiens) [%]	Percent Effect [7] [%]	Percent Effect [8] [%]	Percent Effect [9] [%]
Cc1cc(C)c(CNC(=O)N2CCCC2c2ccccc2)c(=O)[nH]1 (centres undefined)	-1.29	-77.2	4.12	3.59	3.59	3.23	19.4	-0.586	3.12	17.7	-23.8
O=C(C1CCCc2[nH]ncc21)N1CCCC1 (centres undefined)	-2.14	-2.7	2.45	-7.51	-0.0978	-1.24	5.92	-17.4	-2.15	-6.17	-2.26
O=C(NCCNc1ccc(C(F)(F)F)cn1)c1cncc(Br)c1	1.84	15.6	50.8	-7	-4.8	3.58	12.5	27.5	13.3	30.6	-20.7
Cc1nc(CNC(=O)NCC(O)c2cccc(Cl)c2)cs1 (centres undefined)	-1.26	2.7	-4.33	3.81	-8.69	-4.29	23.4	6.47	0.529	4.88	-3.89
N#Cc1ccc(NCCNc2ccc(C(F)(F)F)cn2)nc1	-2.89	7.89	4.53	10.9	3.01	-1.53	10.7	104	8.33	24.4	2.5
Cc1cc(CC(=O)N2CCCC2c2nc(C(C)C)no2)on1 (centres undefined)	-3.03	20.8	-13.1	26.8	8.84	3.97	18.8	5.27	6.32	15.4	-9.95
Cc1ccc(Cl)cc1C(=O)N1CCC2(CC1)c1ccccc1[C@@H](N)[C@@H]2O	-6.01	5.41	-7.41	40.2	9.85	-2.38	19	2.23	6.88	12.2	10.1
Cc1cnn(CC2CCCCN2Cc2noc(C3CC3)n2)c1 (centres undefined)	-2.92	5.26	2.62	2.92	0	1.53	9.86	14.8	7.35	9.76	-5.92
O=S(=O)(C1CC1)N1CC[C@]2(C[C@@H](Oc3ccccn3)CO2)C1	-2.9	10.4	2.58	5.55	-2.46	3.23	7.66	11.7	0	8.97	-7.95
